# Assay outcomes (PubChem BioAssay)
# TEAD-YAP block: TEAD-YAP interaction inhibition, primary screen, TEAD-YAP interaction inhibitor project, luminescence, HEK-TIYL cells. inhibition, % at 9.12 µM. 1.4% of 640,000 active. TEAD-Gal4/YAP UAS-luciferase luminescence; in the data active means inhibition above about 32%;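 further: 0% = median of test compound wells and 100% = reference inhibitor wells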
# FBW7 activator: FBW7 E3 ligase activators, primary screen, biochemical, AlphaScreen, human; AlphaScreen FBW7–phospho-cyclin E peptide binding, activator screen; normalized activity (activation), % at 26.1 µM; 0.13% of 650,000 active; AID 1259310, 2017; in the data active means normalized activity above about 1.9%;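 further: purified mutant Fbw7 with reduced substrate affinity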
# GPR151 ag: activators of human GPR151, primary screen, cell-based, PathHunter beta-arrestin, luminescence; activation, % at 11.2 µM; 1% of 650,000 active; G-protein coupled receptor 151 (Homo sapiens), Q8TDV0; AID 1508602, 2020; PathHunter beta-arrestin GPR151 cells; in the data active means activation above about 4.9%;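 further: 0% = median of compound wells and 100% = cells with positive control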
# Target sequence (Q8TDV0 whole entry, looked up): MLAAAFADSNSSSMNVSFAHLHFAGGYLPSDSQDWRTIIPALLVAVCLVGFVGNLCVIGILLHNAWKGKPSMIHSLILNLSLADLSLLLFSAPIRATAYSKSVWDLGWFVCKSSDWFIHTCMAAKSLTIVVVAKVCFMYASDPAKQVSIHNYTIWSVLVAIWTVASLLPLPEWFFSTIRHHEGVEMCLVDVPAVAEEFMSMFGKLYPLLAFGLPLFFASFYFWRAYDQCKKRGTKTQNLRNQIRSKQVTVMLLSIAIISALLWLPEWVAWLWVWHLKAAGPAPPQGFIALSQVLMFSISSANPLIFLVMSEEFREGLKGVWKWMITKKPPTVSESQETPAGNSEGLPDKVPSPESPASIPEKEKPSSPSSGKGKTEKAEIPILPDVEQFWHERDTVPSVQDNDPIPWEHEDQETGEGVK
# MITF inh: MITF inhibitors, primary screen, biochemical, AlphaScreen, human; 0.91% of 650,000 active; AlphaScreen MITF homodimerization, bead proximity signal; inhibition, % at 2.6 µM; Microphthalmia-associated transcription factor (Homo sapiens), O75030; in the data active means inhibition above about 50%;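 further: 0% = vehicle wells with protein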
# * marks the source's active call; other numbers are inactive results. Compounds with a hit are over-represented: about 3.4% of the library has one in this group of screens.
SMILES,TEAD-YAP block,FBW7 activator,GPR151 ag,MITF inh
COc1ccc(O)c(/C=N/NC(=O)CNc2cccc(C)c2)c1,8,0,0,-2
CCc1ccc(N2C(=O)NC(=O)/C(=C/c3cc(OC)c(O)c(OC)c3)C2=O)cc1,-1,0,1,-12
Fc1ccc(-c2cnc3ccc(NCc4ccccn4)nn23)cc1,51*,-1,0,-6
COc1cccc(-c2cn3cc(-c4ccc(F)cc4)nc3n2C)c1,70*,0,1,1
Cc1ncn(-c2ccc(Nc3ncc4cccc(-c5ccc(F)cc5)c4n3)cc2)n1,18,0,1,5
CCN1/C(=C/c2ccc3cc(OC)ccc3[n+]2CC)Sc2ccc(Cl)cc21,77*,0,0,2
COc1cccc(NC(=O)Cn2c(C)cc(=O)c3cc(Br)ccc32)c1,11,0,-1,5
N#Cc1cc(-c2ccnc(Nc3cccc(CN4CCCCC4)c3)n2)cc(N2CCOCC2)c1,86*,0,-1,16
Cc1cccc(Nc2nc(-c3c(C)nc4cc(C)ccn34)cs2)c1,11,0,0,-12
COc1ccc(-c2cn3cc(-c4ccccc4)nc3n2C)cc1,97*,0,-1,-4
COC(=O)c1cc(C(=O)N2CCN(c3ccccc3OC)CC2)cc([N+](=O)[O-])c1,64*,0,2,-11
CCN1CCN(c2nc3ccccc3n3c(C)nnc23)CC1,2,0,2,4
CN1C(=O)/C(=C/c2cc(Cl)ccc2O)NC1=S,62*,0,2,-7
O=C1C(C=Nc2cccc(C(F)(F)F)c2)=C(O)c2ccccc21,70*,0,0,-10
O=C(N/N=C/c1cc(Br)c(O)c(Br)c1)c1cc(O)c(O)c(O)c1,1,0,2,90*
O=C1CCCC2=C1C(c1cc([N+](=O)[O-])ccc1O)C1C(=O)c3ccccc3C1=N2 (stereo not drawn),18,-1,1,12
CC(=O)c1ccccc1OCc1ccccc1C,5,2.6*,0,7
O=C(COc1ccc(Cl)cc1)Nc1ccc(Cl)cn1,-31,0,0,14
COc1ccc(Cc2nnc(Nc3cccc(OC)c3)[nH]c2=O)cc1,57*,0,-1,14
COc1cccc(NC(=O)c2ccc(NC(C)=O)cc2)c1,-23,1,1,11
COc1ccc2nc(N3CCCCC3)sc2c1,61*,2,-4,13
Cc1ccccc1NC(=O)c1c(N)sc2c1CCCCC2,-4,0,-1,-5
CN(C)c1ccc(Nc2ncnc3ccc(Br)cc23)cc1,34*,0,1,-1
COc1ccc(OC)c(NC(=O)C2=C(C)NC(=O)NC2c2ccccc2F)c1 (stereo not drawn),3,0,0,10
CCc1cc(-c2oncc2-c2ccc(Br)cc2)c(O)cc1OC,55*,0,0,-3
SMILES,TEAD-YAP block,FBW7 activator,GPR151 ag,MITF inh
Cn1c(=O)[nH]c(=O)c2c1ncn2CC(=O)NN,-6,2.4*,-1,5
CC(=O)NC(c1ccc2ccccc2c1)c1ccc2cccnc2c1O (stereo not drawn),80*,-2,0,36
O=C(N/N=C/c1ccc(O)c(O)c1O)c1cccnc1,4,-1,-1,79*
CCn1c(=O)cc(SCC(=O)NCc2ccc(F)cc2)c2ccccc21,45*,0,1,6
CC1=C(C(=O)Nc2cccnc2)C(c2cccc(O)c2)n2nnnc2N1 (stereo not drawn),6,0,-2,6
c1cnn(-c2ccnc(Nc3ccc(N4CCOCC4)cc3)c2)c1,-37,0,-3,-11
Cc1ccccc1CSc1nc(-c2cccs2)ccc1C#N,53*,0,0,-6
CC(=O)N(/C=C1\Sc2ccccc2C1=O)c1ccc(C)cc1,70*,0,-3,14
COc1cccc(-n2c(=S)sc3c(=O)n(-c4ccc(F)cc4)c(SCC(=O)NC4CCCCC4)nc32)c1,-15,0,2,26
Cc1ccc(C2=Nn3c(nnc3-c3ccccc3)SC2)cc1,60*,0,-1,-3
CC(C)c1ccc(/C=C2\C(=O)ON=C2c2ccccc2)cc1,-3,0,0,57*
CC(C)N(CCNC(=O)c1cnc(Oc2ccccc2)s1)C(C)C,5,0,-1,42
COc1ccc(OS(=O)(=O)c2cc(C)ccc2OC)cc1,48*,0,-1,-6
COc1cc2c(cc1OC)C(COc1ccc(F)cc1)N(C(=O)C1CC1)CC2 (stereo not drawn),-12,0,-1,0
O=S1(=O)C=C(Sc2nc3ccccc3s2)c2ccccc21,61*,0,-1,-1
Cc1ccc2oc(=O)cc(CSc3nc(C)cc(C)c3C#N)c2c1,51*,0,-2,-7
CC(C)CCNC(=O)CN(C(=O)c1snc(C(N)=O)c1N)c1ccccc1F,0,2.1*,1,2
O=[N+]([O-])c1ccccc1NC(=S)N/N=C/c1ccc(O)c(O)c1O,49*,-1,1,57*
O=C(Nc1ccc(Cl)cn1)c1ccccc1Cl,-69,0,-4,6
Cc1c(C(=O)NC(C)C)sc2ncn(CC(=O)N3CCCCC3C)c(=O)c12 (stereo not drawn),0,0,0,7
O=C1CCCN1CCCNc1nc(-c2ccccc2)nc2c1ncn2-c1ccccc1,33*,0,3,2
FC(F)(F)c1cccc(CNc2nc(Nc3cccnc3)nc3c2ncn3-c2ccccc2)c1,46*,0,-1,18
CC(C)(C)C(=O)COC(=O)c1ccc(S(C)(=O)=O)c([N+](=O)[O-])c1,2,0,1,4
O=C(NCCOc1ccccc1)c1cccc(-c2ccccc2)n1,-1,0,-1,15
O=C(NCC1COc2ccccc2O1)c1cnc(N2CCN(c3ncccn3)CC2)c2ccccc12 (stereo not drawn),23,0,1,-12
SMILES,TEAD-YAP block,FBW7 activator,GPR151 ag,MITF inh
CCN(CC)S(=O)(=O)c1ccc2c(c1)c(=O)c(C(=O)N(C)CC(OC)OC)cn2C,6,0,0,11
NC(=O)C1CCCN(C(=S)NC(=O)c2ccco2)C1 (stereo not drawn),5,0,0,-4
OC12CCC3CC(CC1)CC2C3 (stereo not drawn),-1,0,0,0
O=C(N/C(=C/c1ccc(Cl)cc1)C(=O)N1CCOCC1)c1ccccc1,3,0,2,-2
CC1=C/C(=C/c2ccco2)C(=O)O1,1,0,1,65*
Cc1cccc(-n2nc3c(c2NC(=O)CCC2CCCC2)CS(=O)C3)c1C (stereo not drawn),12,0,1,11
COc1ccc(-n2nc3c(c2NC(=O)c2cc([N+](=O)[O-])ccc2Cl)CS(=O)(=O)C3)cc1,73*,0,-1,9
CCOc1ccc(NC(=O)c2ccc(F)c(S(=O)(=O)N3CCN(C4CCCCC4)CC3)c2)cc1,34*,0,2,0
